# Results taken from publication PMC5540273 (PLoS ONE, 2017).
# How the values were obtained:
# Conditions in all cases: concentration: 1 μM, replicates: in singlicate; n = 1
# KIT-autoinhibited = system: KIT-autoinhibited
# KIT = system: KIT
# LATS1 = system: LATS1
# LATS2 = system: LATS2
# LCK = system: LCK
# LIMK1 = system: LIMK1
# LIMK2 = system: LIMK2
# LKB1 = system: T1, LKB1
# T1 construct: gene STK11
# LOK = system: T2, LOK
# T2 construct: gene STK10
# LRRK2 = system: LRRK2
# LTK = system: LTK
# LYN = system: LYN
# LZK = system: T3, LZK
# T3 construct: gene MAP3K13
# MAK = system: MAK
# MAP3K15 = system: MAP3K15
# MAP3K1 = system: MAP3K1
# MAP3K2 = system: MAP3K2
# MAP3K3 = system: MAP3K3
# MAP3K4 = system: MAP3K4
# MAP4K2 = system: MAP4K2
# 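Note: KINOMEscan kinase panel screen.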
Compound,%Inh (KIT-autoinhibited),%Inh (KIT),%Inh (LATS1),%Inh (LATS2),%Inh (LCK),%Inh (LIMK1),%Inh (LIMK2),%Inh (LKB1),%Inh (LOK),%Inh (LRRK2),%Inh (LTK),%Inh (LYN),%Inh (LZK),%Inh (MAK),%Inh (MAP3K15),%Inh (MAP3K1),%Inh (MAP3K2),%Inh (MAP3K3),%Inh (MAP3K4),%Inh (MAP4K2)
N#Cc1c(N2CCOCC2)sc(-c2ccn[nH]2)c1-c1ccc(Cl)cc1,1%,25%,22%,15%,13%,6%,0%,25%,5%,0%,17%,0%,20%,12%,45%,5%,0%,30%,2%,0%
NS(=O)(=O)c1cccc(-c2ccc3nccc(-c4cccc(S(N)(=O)=O)c4)c3c2)c1 [GW867253],25%,0%,0%,0%,0%,0%,0%,0%,2%,0%,0%,0%,1%,0%,0%,8%,15%,0%,12%,9%
Cl.Nc1ncnc2occ(-c3ccc(NC(=O)Nc4cc(C(F)(F)F)ccc4F)cc3)c12 [SB-707548],79%,99.9%,0%,40%,88%,25%,34%,21%,99.9%,2%,97.2%,75%,40%,6%,5%,34%,8%,17%,25%,62%
Cn1ccc2ncnc(Oc3ccc(NC(=O)Nc4ccncc4)c(Cl)c3)c21,0%,74%,0%,0%,0%,0%,0%,13%,14%,0%,0%,0%,0%,10%,0%,0%,0%,0%,0%,0%
Cl.Oc1cccc(Nc2ccnc3cc(-c4ccncc4)ccc23)c1 [GW494601],32%,99.8%,6%,0%,98.7%,0%,6%,0%,31%,75%,69%,86%,36%,61%,0%,1%,76%,70%,0%,88%
Cc1nnc(-c2ccc3occ(-c4ccc(C(C)O)cc4)c3c2)o1 (stereo not drawn),0%,11%,15%,12%,2%,29%,0%,7%,4%,4%,0%,18%,0%,0%,0%,10%,3%,19%,9%,20%
Cc1nnc(-c2ccc(C)c(-c3ccc(C(=O)Nc4ccc(NS(C)(=O)=O)cc4)cc3)c2)o1 [GW702865],0%,58%,0%,1%,17%,0%,0%,26%,6%,0%,3%,25%,21%,35%,0%,0%,0%,0%,19%,0%
COc1cc(Nc2nccc(N3CCC(NC(=O)c4cccc(NC(C)=O)c4)C3)n2)cc(OC)c1OC (stereo not drawn) [GSK1379754],8%,70%,0%,0%,30%,16%,0%,0%,0%,12%,20%,1%,0%,18%,0%,0%,10%,0%,14%,0%
O=C(NCCNc1ccnc(Nc2ccc(F)cc2)n1)Nc1ccccc1F [GSK1379880],0%,48%,0%,0%,15%,0%,0%,0%,0%,0%,0%,0%,0%,0%,14%,0%,0%,0%,29%,0%
COc1cc2c(cc1OCCN1CCN(C)CC1)ncc1c3ccc(C#N)cc3[nH]c21,71%,83%,0%,20%,57%,0%,0%,29%,33%,98.8%,0%,19%,11%,21%,61%,0%,0%,0%,0%,54%
NCC(NC(=O)c1cc(-c2cn[nH]c2)c(-c2ccnc3[nH]ccc23)s1)c1ccccc1.O=C(O)C(F)(F)F.O=C(O)C(F)(F)F (stereo not drawn) [GSK1325775],0%,26%,59%,91.1%,4%,0%,28%,57%,0%,3%,0%,0%,0%,16%,21%,12%,8%,0%,20%,84%
Cc1cccc(-c2nc(-c3ccc(S(C)(=O)=O)cc3)sc2-c2ccncc2)c1,7%,18%,36%,50%,23%,0%,1%,0%,0%,2%,0%,14%,8%,17%,9%,12%,10%,9%,0%,0%
COCCNC(=O)c1ccc(-c2cc(C(=O)NC3CC3)cc(F)c2C)cc1 [GW868318],24%,26%,10%,0%,4%,16%,3%,49%,20%,62%,15%,14%,5%,36%,24%,35%,33%,28%,30%,20%
CN1c2ccc(NCc3ccc(F)cc3)cc2-c2c(cnn2C)S1(=O)=O,0%,24%,0%,0%,4%,0%,0%,23%,0%,0%,0%,0%,0%,0%,0%,0%,0%,5%,11%,0%
Cc1c2ccc(N(C)c3ccnc(Nc4cccc(S(N)(=O)=O)c4)n3)cc2nn1Cc1ccccc1.Cl.Cl [GW787226],86%,99.9%,6%,0%,90.7%,89%,73%,48%,98.4%,0%,45%,84%,0%,0%,0%,0%,31%,0%,22%,0%
CN(C(=O)c1ccc(-c2cc(-c3c[nH]nc3-c3ccccn3)ccn2)cc1)C1CCOCC1 [GW810083],0%,0%,0%,2%,0%,0%,0%,16%,0%,0%,0%,0%,0%,6%,0%,0%,0%,0%,0%,0%
Nc1nccc(-c2c(-c3ccc(F)cc3)ncn2C2CCN(CC(F)(F)F)CC2)n1 [SB-236560],11%,0%,0%,69%,0%,5%,0%,0%,2%,0%,100%,13%,7%,29%,0%,0%,0%,0%,0%,0%
O=C(NCCCN1CCOCC1)c1cccc(Nc2nccc(Nc3ccc(Oc4ccccc4)cc3)n2)c1 [GW663929],16%,80%,0%,1%,99.3%,21%,22%,10%,23%,0%,0%,72%,28%,36%,0%,0%,0%,0%,0%,13%
Cc1cn2c(=O)cc(N3CCOCC3)nc2n1Cc1cccc(Cl)c1Cl [GSK2334006],0%,39%,0%,0%,46%,0%,6%,0%,0%,30%,7%,4%,0%,9%,2%,18%,6%,0%,0%,0%
COc1ccc(Nc2ncc(C#N)c(Nc3ccccc3C(N)=O)n2)cc1N1CCN(C)CC1.Cl [GSK1558669],96.1%,99.9%,78%,98.9%,100%,85%,93.4%,58%,99%,98.8%,89%,93.9%,97.5%,66%,73%,38%,99.2%,99.8%,99.9%,98.8%
C[C@@H](Oc1cc(-n2cnc3ccc(NC(=O)NC(C)(C)C)cc32)sc1C(N)=O)c1ccccc1Cl [GSK346294],1%,20%,0%,12%,37%,0%,25%,4%,36%,0%,13%,4%,37%,0%,0%,35%,0%,0%,0%,0%
